Several values for one entry are separate records, joined by “and”; a condition that tells them apart may be missing. Equal entries are not always repeated. Records with an inconclusive call do not appear. A number with no mark means an inactive call. Calls follow the shape of the dose curve; as a rule, active = well fitted inhibition curve with a large enough effect; inconclusive = small, poorly fitted or top-dose-only effect; inactive = flat fitted curve, though single readings scatter.

For the assay, the system named is KB-3-1. As to the kind of experiment: Cytotoxic Profiling of Annotated Libraries Using Quantitative High-Throughput Screening (AID 1296008). Also: nearly all actives have a fitted effect of over 60% in size. The following applies: Five cell lines viability, CellTiter-Glo ATP luminescence, 48-72 h; max response: hits give low values. The method in brief:
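Cells exposed to compounds for 48 or 72 hr at 37 degrees Celsius. Viability read as ATP-coupled luminescence with CellTiter-Glo after 10 min at room temperature.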
In general terms: Cellular ATP, detected with luciferase, serves as a proxy for viable cell number.
% is scaled to controls: 0 for no effect and ±100 for the full control effect.

Regarding `[Cl-].[Cl-].[Hg+2]`, the max response is -9.23%. Consider `Clc1ccc(C2(Cn3cncn3)OCCO2)c(Cl)c1`, for which the max response was 4.69%. Take `O=CC=O`: the max response was -15.6%.

With `Clc1ccccc1Cl`, the max response was 4.39%.

As for `O[C@H]1[C@H]2[C@H](O)CCCN2C[C@H]1O`, the max response was -14%. Consider `c1csc(C2(N3CCCCC3)CCCCC2)c1`, for which the max response was 5.46%.

As to `C[C@]12C=CC(=O)C=C1CC[C@@H]1[C@@H]2CC[C@]2(C)OC(=O)CC[C@@H]12`, the max response is 5.64%. As for `CCN(CC)CCO[C@H]1CC[C@@]2(C)C(=CC[C@@H]3[C@@H]2CC[C@]2(C)C(=O)CC[C@@H]32)C1`, the max response was -11.5%.

In the case of `Cc1cccc(C(C)c2cnc[nH]2)c1C` (centres undefined), the max response was 8.09%. Take `CC[C@H]1[C@@H]2C[C@H]3[C@@H]4N(C)c5ccccc5[C@]45C[C@@H](C2[C@H]5O)N3[C@@H]1O` (some centres undefined): the max response is -5.46%. Regarding `C[N+]1([O-])[C@@H]2CC(OC(=O)[C@H](CO)c3ccccc3)C[C@H]1[C@@H]1O[C@@H]12` (some centres undefined), the max response is -17% and 5.47%.

As for `C[C@H]1CCC[C@H](O)CCCCCc2cc(O)cc(O)c2C(=O)O1`, the max response was 2.03%. The result for `O=C1CN(O)C(c2ccccc2)=c2cc(Cl)ccc2=N1` reads -7.95%; that for `c1ccc2sc(SNC3CCCCC3)nc2c1`, -2.06%.

(Values after PubChem BioAssay (NCATS).)
